POLK inh = blocks human DNA polymerase kappa activity | Q9UBT6 | purified Pol kappa, fluorescent DNA synthesis assay, 10 min | Potency, µM (series often up to 107 µM), inactives show at the top dose activity, negative = inhibition, hits mostly inhibitors | 400,000 compounds, 0.53% hits | AID 588579; further: on the % scale 0 is the no-effect control and ±100 the full control effect
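10 nM Pol kappa was preincubated with compounds for 15 min at room temperature. Reaction started with 50 nM (final) substrate. Fluorescence read kinetically at 0 and 10 min.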
FEN1 inh-1 = human FEN1 inhibition | 390,000 compounds, 0.35% hits | Potency, µM (top dose mostly 114 µM), for the others: at the highest dose activity change, negative = inhibition, hits mostly inhibitors | Recombinant FEN1 flap cleavage, fluorescence, 15 min | P39748 | AID 588795; further: on the % scale 0 is the no-effect control and ±100 the full control effect; nearly all actives have a fitted effect of over 65% in size
Target sequence (P39748 whole entry, looked up): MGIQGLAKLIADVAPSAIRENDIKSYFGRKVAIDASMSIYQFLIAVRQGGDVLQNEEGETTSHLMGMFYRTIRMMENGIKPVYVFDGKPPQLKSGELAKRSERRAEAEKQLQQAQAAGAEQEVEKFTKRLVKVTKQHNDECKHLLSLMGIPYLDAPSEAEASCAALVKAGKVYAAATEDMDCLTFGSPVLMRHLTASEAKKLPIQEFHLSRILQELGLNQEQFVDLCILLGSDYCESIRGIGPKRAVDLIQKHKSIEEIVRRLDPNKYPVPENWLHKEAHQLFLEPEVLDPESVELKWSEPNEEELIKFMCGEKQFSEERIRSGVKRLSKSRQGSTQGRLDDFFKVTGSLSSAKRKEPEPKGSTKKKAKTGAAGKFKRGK
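Quantitative HTS format: each compound was titrated, incubated with 10 nM nuclease for 15 min at room temperature, then challenged with flap substrate at 50 nM final. Signal change over 15 min gave concentration–effect curves.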
Pol beta inh = DNA polymerase beta (human) inhibition; P06746; Pol beta primer extension/strand displacement, fluorescence kinetic; Potency, µM (highest dose often 114 µM), for the others: at the top dose activity change, negative = inhibition, hits mostly inhibitors; 340,000 compounds, 1.3% hits; AID 485314; further: on the % scale 0 is the no-effect control and ±100 the full control effect
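Human Pol beta at 10 nM; strand-displacement substrate 50 nM final. Compound exposure 15 min at room temperature before start, reaction 10 min at room temperature.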
WRN helicase inh = blocks human WRN helicase. Q14191. AID 651768. Potency, µM (doses to about 114 µM), inactives show at the top dose activity change, negative = inhibition, hits mostly inhibitors. WRN helicase unwinding, fluorescent forked duplex, kinetic. 360,000 compounds, 0.46% hits; further: on the % scale 0 is the no-effect control and ±100 the full control effect; nearly all actives have a fitted effect of over 55% in size
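WRN at 20 nM final preincubated with compound 15 min at room temperature; reaction started with 100 nM fluorophore/quencher forked duplex oligonucleotide and 2 mM ATP final. Unwinding followed kinetically by red fluorescence (ex 525, em 598 nm).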
Pol iota inh = blocks human DNA polymerase iota activity | Pol iota fluorescent replication assay, 10 min | Potency, µM (highest dose often 115 µM), without a hit: top-dose activity, negative = inhibition, actives largely listed as inhibitors | 390,000 compounds, 1% hits | AID 588590
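Pol iota at 10 nM preincubated 15 min with compounds at room temperature; reaction started with fluorescent substrate, 50 nM final. Fluorescence read kinetically at 0 and 10 min; buffer-only wells as negative control.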
Pol eta inh = DNA polymerase eta (human) inhibition; Q9Y253; recombinant Pol eta, fluorescent DNA replication assay; Potency, µM (titrated, usually from 114 µM), inactives show at the highest dose activity change, negative = inhibition, actives largely listed as inhibitors; 390,000 compounds, 1.2% hits; AID 588591; further: on the % scale 0 is the no-effect control and ±100 the full control effect
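Pol eta at 10 nM preincubated with compounds 15 min at room temperature; reaction started with fluorescent substrate (50 nM final) and read kinetically at 0 and 10 min.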
FEN1 inh-2 = confirmation of human FEN1 inhibitors; shares compounds with FEN1 inh-1; FEN1 flap cleavage, TAMRA/BHQ2 fluorogenic DNA substrate; Potency, µM, actives largely listed as inhibitors; 880 compounds, 79% hits; further: nearly all actives have a fitted effect of over 60% in size
* hit, by the source's call; ! = a repeat was not active; [ ] = dose if it differs, or a comment. Sampled rows, rich in hits. Any-hit rate of the full collection: about 2.4%. The call rests on the fitted dose curve; in most records, active means well fitted curve in the direction sought with a large enough effect; inconclusive means small, poorly fitted or top-dose-only effect, or another doubt; inactive means no such curve, though single readings can be large; an effect the other way counts as inactive or inconclusive. Potency means the concentration at half of the fitted maximal effect.

`O=C(O)c1ccccc1NS(=O)(=O)c1cccc(C(F)(F)F)c1` gave POLK inh -7%, FEN1 inh-1 0%, Pol beta inh -25%, WRN helicase inh -9%, Pol iota inh -1% and Pol eta inh 3%.
CCN(C(=O)c1c(C)oc2ncnc(N3CCCCC3)c12)c1cc(C)ccc1C was read as POLK inh 0%, FEN1 inh-1 0%, Pol beta inh 7%, Pol iota inh 34% and Pol eta inh -18%.
CC(=O)N1CCC2(CC1)CCN(C(=O)Nc1cccc(C#N)c1)CC2 was read as POLK inh 7%[60.1 µM].
CN(C)c1ccc(C=C2C(=O)OC(C)(C)OC2=O)cc1 was read as POLK inh 0%, FEN1 inh-1 10%, Pol beta inh -4%, WRN helicase inh -11%, Pol iota inh 50% and Pol eta inh -2%.
Cc1ccccc1C(=O)Nc1ccc2c(c1)OCCO2 was read as POLK inh -7%, FEN1 inh-1 44%, Pol beta inh 5%, WRN helicase inh -3%, Pol iota inh inconclusive and Pol eta inh -17%.
`Nn1c(-c2ccccc2)nc2ccccc2c1=O` gave POLK inh 4%, FEN1 inh-1 2%, Pol beta inh 8%, WRN helicase inh 2%, Pol iota inh 33% and Pol eta inh -5%.
Cc1ccc(OC(=O)CSc2nnc(-c3ccc4c(c3)OCO4)o2)c(C)c1 was read as POLK inh 2%, FEN1 inh-1 -7%, Pol beta inh 1%, Pol iota inh 6% and Pol eta inh -8%.
`Cn1cc(S(=O)(=O)N2CCOCC2)cc1C(=O)Nc1ccc(Cl)c(C(F)(F)F)c1` gave POLK inh -9%, FEN1 inh-1 15%, Pol beta inh 2%, Pol iota inh 22% and Pol eta inh -14%.
CCNC(=O)/C=C/c1cccc(Br)c1 was read as POLK inh 11%[19.4 µM].
O=C(O)c1ccc2cccnc2c1O was read as POLK inh -23%, FEN1 inh-1 22µM*, Pol beta inh 27%, WRN helicase inh -28%, Pol iota inh 36%, Pol eta inh -13% and FEN1 inh-2 7.6*.
`CC1=NC(Nc2nc(C)c3ccccc3n2)=NC(C)(C)C1` gave POLK inh 11%, FEN1 inh-1 40µM*, Pol beta inh 0%, WRN helicase inh 43%[57.1 µM], Pol iota inh 22%, Pol eta inh -18% and FEN1 inh-2 48*.
`COc1ccc(-c2nc3ccccc3n3c(-c4cccc(C)c4)c4c(=O)n(C)c(=O)n(C)c4c23)cc1` gave POLK inh -17%, FEN1 inh-1 -13%, Pol beta inh -20%, Pol iota inh -17% and Pol eta inh -4%.
`COc1ccc(N)c2c1C(=O)c1ccccc1C2=O` gave POLK inh inconclusive, FEN1 inh-1 inconclusive, Pol beta inh inconclusive, WRN helicase inh 20µM*, Pol iota inh inconclusive, Pol eta inh -20% and FEN1 inh-2 76*.
Screening Cc1cc(O)c(C(C)C)cc1N=Cc1ccc(N(C)C)cc1 returned POLK inh -13%, FEN1 inh-1 9%, WRN helicase inh inconclusive, Pol iota inh inconclusive and Pol eta inh -21%.
`COc1ccc2nccc(/C=C/c3ccc(N(C)C)cc3)c2c1` gave POLK inh 1%, FEN1 inh-1 -3% and Pol iota inh 3%.
For CCOC(=O)c1cnc2c(ccc3ccccc32)c1NCCCN(C)C the results were POLK inh -25%, FEN1 inh-1 50µM*, Pol beta inh inconclusive, WRN helicase inh 5%, Pol iota inh inconclusive, Pol eta inh -20% and FEN1 inh-2 38*.
For COc1ccc(/C=N\NC(=O)c2cc(O)c(O)c(O)c2)cc1COc1ccc(C(=O)OCC(C)C)cc1 the results were POLK inh 8%, FEN1 inh-1 inconclusive, Pol beta inh 1.4µM*, WRN helicase inh -6%[11.6 µM], Pol iota inh 5%, Pol eta inh inconclusive and FEN1 inh-2 34*.
Cc1c(C)c2cccnc2c2ncccc12 was read as POLK inh -23%, FEN1 inh-1 16µM*, WRN helicase inh -7%[11.6 µM], Pol iota inh -27%, Pol eta inh -4% and FEN1 inh-2 43*.
For CC1=[N+](C)c2c(ccc3cccnc23)C1(C)C the results were POLK inh -11%, FEN1 inh-1 45µM*, Pol beta inh 25µM*, WRN helicase inh 56µM*, Pol iota inh 53%, Pol eta inh -12% and FEN1 inh-2 43*.
For Nc1c(C(=O)O)ccc2c1C(=O)c1ccccc1C2=O the results were POLK inh -13%, FEN1 inh-1 50µM*, Pol beta inh inconclusive, WRN helicase inh inconclusive, Pol iota inh inconclusive, Pol eta inh -29% and FEN1 inh-2 34*.
CCc1ccccc1NC(=O)Cn1ncc2c(C)n(Cc3ccccc3F)c(C)c2c1=O was read as POLK inh -5%, FEN1 inh-1 -6%, Pol beta inh 8%, Pol iota inh 49% and Pol eta inh -9%.
`COCc1cc(=O)[nH]c(Nc2nc3ccccc3o2)n1` gave POLK inh -10%, FEN1 inh-1 16%, Pol beta inh 15%, WRN helicase inh -15%, Pol iota inh -8% and Pol eta inh -16%.
`O=C(COc1cccc2ccccc12)N/N=C/c1ccccc1OCc1ccc(C(=O)O)cc1` gave POLK inh -25%, FEN1 inh-1 inconclusive, Pol beta inh 89µM*, WRN helicase inh -8%[11.6 µM], Pol iota inh 23%, Pol eta inh 79µM* and FEN1 inh-2 85*.
`Oc1ccc(NCc2ccccc2OCc2ccccc2F)cc1` gave POLK inh -22%, FEN1 inh-1 inconclusive, Pol beta inh 23%, WRN helicase inh inconclusive, Pol iota inh 10µM*, Pol eta inh 50µM*! and FEN1 inh-2 inconclusive.
C[C@](N)(Cc1ccc(O)c(O)c1)C(=O)O was read as POLK inh 2.7µM*!, FEN1 inh-1 -7%, Pol beta inh 1.1µM*, Pol iota inh 25µM*, Pol eta inh inconclusive and FEN1 inh-2 inconclusive.
`Cc1cc(C)c2c(N)c3ccccc3nc2n1` gave POLK inh -31%, FEN1 inh-1 45µM*, Pol beta inh 25µM*, WRN helicase inh 17%, Pol iota inh 14µM*, Pol eta inh -15% and FEN1 inh-2 38*.
